25 molecules from PubChem BioAssay (Tox21) can be followed below.

Inconclusive results are not listed. Activity calls are given as the source filed them. Unless noted, the call rests on the fitted dose curve; in most records, active means well fitted curve in the direction sought with a large enough effect in the repeat runs; inconclusive means weak or mixed curves; inactive means no such curve, though single readings can be large; an effect the other way counts as inactive or inconclusive.

The nature of experiment [1]: qHTS assay to identify small molecule antagonists of the thyroid receptor (TR) signaling pathway - cell viability counter screen (AID 743064). Further: nearly all actives have a fitted effect of over 50% in size. Further: potency means the concentration at half of the fitted maximal effect. A digest of the protocol: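 Viability of T3-stimulated (1 nM final) GH3.TRE-Luc cells is measured by CellTiter-Fluor fluorescence after 23.5 h compound exposure at 37 °C plus 30 min reagent incubation.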
In general terms: Quantitative high-throughput screening tests each substance at several concentrations.

Experiment [2] is described as follows: qHTS assay to identify small molecule antagonists of the thyroid receptor (TR) signaling pathway (AID 743065). Further: nearly all actives have a fitted effect of over 55% in size. Further: potency means the concentration at half of the fitted maximal effect. A digest of the protocol: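 GH3.TRE-Luc rat pituitary cells carrying two TR response elements driving luciferase were plated for 4 h, given compound plus 1 nM T3 (final), and incubated 23.5 h at 37 C. ONE-Glo luminescence measured reporter inhibition; CellTiter-Fluor fluorescence tracked cytotoxicity.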

In experiment [3] the test system is thyroid hormone receptor (rat, GH3 cells). Kind of experiment: qHTS assay to identify small molecule agonists of the thyroid receptor (TR) signaling pathway (AID 743066; calls by dose curve).
The target of experiment [4] is Estrogen receptor (Homo sapiens) (UniProt P03372). Kind of experiment: qHTS assay to identify small molecule antagonists of the estrogen receptor alpha (ER-alpha) signaling pathway (AID 743069; active means well fitted curve in the direction sought with a large enough effect in the signal ratio in the repeat runs, not every such curve was filed as active; the % refers to the signal ratio). In a few lines: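 HEK293 cells stably carrying an ER-alpha-UAS-bla beta-lactamase reporter were pre-cultured overnight in 2% charcoal-stripped FBS medium. Test compounds in DMSO were added together with 17beta-estradiol for 18 hr at 37C. Read-out was fluorescence after 2 hr with LiveBLAzer B/G FRET substrate at room temperature.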

A short description of experiment [5]: qHTS assay to identify small molecule antagonists of the estrogen receptor alpha (ER-alpha) signaling pathway - cell viability counter screen (AID 743074; calls by dose curve; further: nearly all actives have a fitted effect of over 45% in size).
Experiment [6] has as its target Estrogen receptor (Homo sapiens) (UniProt P03372). Kind of experiment: qHTS assay to identify small molecule agonists of the estrogen receptor alpha (ER-alpha) signaling pathway (AID 743075; calls by dose curve).
Experiment [7] shares this target. Kind of experiment: qHTS assay to identify small molecule agonists of the estrogen receptor alpha (ER-alpha) signaling pathway using the BG1 cell line (AID 743079). Further: nearly all actives have a fitted effect of over 20% in size.
Experiment [8] can be described thus: qHTS assay to identify small molecule antagonists of the estrogen receptor alpha (ER-alpha) signaling pathway using the BG1 cell line (AID 743080; calls by dose curve; further: series mostly up to about 70 µM; nearly all actives have a fitted effect of over 25% in size). A digest of the protocol:
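Antagonist mode: compounds in DMSO were pinned onto BG1-Luc-4E2 cells alongside 17beta-estradiol agonist, incubated 21.5 h, and ERE-driven luciferase measured with ONE-Glo. Cytotoxicity was multiplexed using CellTiter-Fluor fluorescence.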

A short description of experiment [9]: qHTS assay to identify small molecule antagonists of the estrogen receptor alpha (ER-alpha) signaling pathway using the BG1 cell line - cell viability counter screen (AID 743081).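 Further: compound given together with 17beta-estradiol as the ER stimulus; series mostly up to about 70 µM; nearly all actives have a fitted effect of over 45% in size.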
In experiment [10] the target is Aromatase (Homo sapiens) (UniProt P11511). The experiment in a line: qHTS assay to identify aromatase inhibitors (AID 743083). Further: nearly all actives have a fitted effect of over 55% in size. Further: potency means the concentration at half of the fitted maximal effect.
Chain of Aromatase (Homo sapiens) (P11511 whole entry, looked up): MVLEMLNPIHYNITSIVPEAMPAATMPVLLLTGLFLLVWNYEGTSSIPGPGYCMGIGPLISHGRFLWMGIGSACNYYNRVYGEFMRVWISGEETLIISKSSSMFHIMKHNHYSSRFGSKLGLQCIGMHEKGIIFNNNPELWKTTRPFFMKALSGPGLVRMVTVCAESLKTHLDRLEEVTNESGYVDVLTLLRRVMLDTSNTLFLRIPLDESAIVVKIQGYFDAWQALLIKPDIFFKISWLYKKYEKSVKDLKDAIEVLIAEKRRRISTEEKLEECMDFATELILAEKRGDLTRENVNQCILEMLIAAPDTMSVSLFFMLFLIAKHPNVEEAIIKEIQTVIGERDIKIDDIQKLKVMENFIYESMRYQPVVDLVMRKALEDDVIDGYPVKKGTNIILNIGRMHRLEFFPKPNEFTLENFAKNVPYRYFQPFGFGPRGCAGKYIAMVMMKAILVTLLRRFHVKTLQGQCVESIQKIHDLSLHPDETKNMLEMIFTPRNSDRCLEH

Chain of Estrogen receptor (Homo sapiens) (P03372 whole entry, looked up): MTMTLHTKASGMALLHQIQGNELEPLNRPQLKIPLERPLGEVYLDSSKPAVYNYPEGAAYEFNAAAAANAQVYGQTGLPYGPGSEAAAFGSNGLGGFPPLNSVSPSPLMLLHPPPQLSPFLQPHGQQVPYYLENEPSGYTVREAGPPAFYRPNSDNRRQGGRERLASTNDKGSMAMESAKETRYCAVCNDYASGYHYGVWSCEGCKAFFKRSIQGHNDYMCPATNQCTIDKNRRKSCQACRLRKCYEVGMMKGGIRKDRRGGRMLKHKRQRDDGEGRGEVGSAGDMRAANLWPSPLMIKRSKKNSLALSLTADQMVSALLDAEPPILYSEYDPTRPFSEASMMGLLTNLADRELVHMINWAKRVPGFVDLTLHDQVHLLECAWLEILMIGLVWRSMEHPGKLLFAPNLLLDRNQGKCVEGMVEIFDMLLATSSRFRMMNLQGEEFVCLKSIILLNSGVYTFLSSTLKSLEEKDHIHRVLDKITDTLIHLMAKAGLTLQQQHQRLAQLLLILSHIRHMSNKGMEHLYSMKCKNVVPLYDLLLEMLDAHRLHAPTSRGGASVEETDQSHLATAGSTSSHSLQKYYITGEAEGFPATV

Take `CC(C)(C)NCCNC(C)(C)C`: the Potency result in [1], in [2], in experiment [6], in experiment [7], in experiment [9] and in experiment [10] was “inactive” each time. Also, the call in experiment [3], in experiment [4], in experiment [5] and in experiment [8] was inactive.
With `O=C1CCCCCCCCCCCN1`, the Potency entry in [1], in [2], in experiment [6], in [7], in experiment [9] and in [10] was “inactive” in each case. Moreover, the call in experiment [3], in experiment [4], in [5] and in [8] was inactive.
On to `CN1C(=O)N(C)C(O)C1O` (centres undefined), for which the Potency result in experiment [1], in [2], in [6], in experiment [7], in [9] and in [10] was “inactive” in each case. Further, the molecule was classed as inactive in experiment [3], in experiment [4], in experiment [5] and in experiment [8].
`CC/C=C\CCOC(C)=O`: the Potency result in [1], in experiment [2], in experiment [6], in experiment [7], in experiment [9] and in experiment [10] was “inactive” each time. The call in experiment [3], in [4], in [5] and in [8] was inactive.
For the molecule `FC1(F)C(F)(F)C(F)(F)C2(F)C(F)(F)C(F)(F)C(F)(F)C(F)(F)C2(F)C1(F)F` (centres undefined), the Potency entry in experiment [1], in experiment [2], in experiment [6], in experiment [7], in experiment [9] and in experiment [10] was “inactive” in each case. In addition, the molecule was called inactive in experiment [3], in experiment [4], in experiment [5] and in [8].
`CCN(CC)CCNC(=O)c1cc(S(C)(=O)=O)ccc1OC`: the Potency result in experiment [1], in experiment [2], in experiment [6], in experiment [7], in [9] and in [10] was “inactive” each time. Besides, the result in [3], in experiment [4], in [5] and in [8] was inactive.
With `CC(C)(O)C#CC(C)(C)O`, the Potency result in experiment [1], in experiment [2], in experiment [6], in experiment [7], in experiment [9] and in experiment [10] was “inactive” each time. Besides, the outcome in experiment [3], in [4], in experiment [5] and in experiment [8] was inactive.
As for `C=C(C)C(=O)OCCCCCCCC(C)C`, the Potency entry in experiment [1], in experiment [2], in [6], in experiment [7], in experiment [9] and in experiment [10] was “inactive” each time. Further, the call in experiment [3], in experiment [4], in experiment [5] and in experiment [8] was inactive.
Regarding `COCCCOCCCOC`, the Potency result in [1], in experiment [2], in experiment [6], in experiment [7], in [9] and in [10] was “inactive” throughout. The molecule was called inactive in [3], in experiment [4], in experiment [5] and in experiment [8].
`CC1(C)C(O)C(C)(C)C1O` (centres undefined): the Potency result in experiment [1], in experiment [2], in [6], in experiment [7], in experiment [9] and in experiment [10] was “inactive” in each case. Besides, the molecule was classed as inactive in experiment [3], in [4], in [5] and in experiment [8].
Regarding `CC(=O)CC(C)(C)C1CCCCC1`, the Potency result in experiment [1], in experiment [2], in [6], in [7], in experiment [9] and in [10] was “inactive” in each case. Further, the result in experiment [3], in experiment [4], in experiment [5] and in [8] was inactive.
For `C=CCS(=O)(=O)O`, the Potency result in experiment [1], in [2], in experiment [6], in experiment [7], in experiment [9] and in experiment [10] was “inactive” each time. In addition, the call in experiment [3], in experiment [4], in [5] and in experiment [8] was inactive.
Regarding `OC1CCCCC1c1ccccc1` (centres undefined), the Potency result in [1], in experiment [2], in [6], in experiment [7], in experiment [9] and in [10] was “inactive” in each case. The outcome in [3], in experiment [4], in experiment [5] and in experiment [8] was inactive.
For the molecule `CC(C)(C)c1nnc(NS(=O)(=O)c2ccccc2)s1`, the Potency result in [1], in experiment [2], in experiment [6], in experiment [7], in experiment [9] and in [10] was “inactive” each time. Besides, the outcome in experiment [3], in [4], in experiment [5] and in [8] was inactive.
For `COC(=O)C1=C(C)NC(C)=C(C(=O)OC)C1c1ccccc1[N+](=O)[O-]`, the Potency is 48.6 µM (active) in experiment [1], 30.7 µM (active) in [2] and 68.7 µM (active) in experiment [10]. In addition, the molecule was called inactive in experiment [3], in experiment [4], in experiment [5] and in [8]. Also, the Potency result in experiment [6], in experiment [7] and in experiment [9] was “inactive” each time.
With `Cc1cc(O)cc2c1O[C@](C)(CCC[C@H](C)CCC[C@H](C)CCCC(C)C)CC2`, the Potency result in experiment [1], in experiment [2], in experiment [6], in [7], in experiment [9] and in experiment [10] was “inactive” each time. In addition, the call in [3], in experiment [4], in experiment [5] and in experiment [8] was inactive.
As to `CCO/C([O-])=N/c1c[n+](N2CCOCC2)no1`, the Potency result in experiment [1], in experiment [2], in experiment [6], in experiment [7], in experiment [9] and in experiment [10] was “inactive” each time. Further, the molecule was classed as inactive in experiment [3], in experiment [4], in experiment [5] and in [8].
On to `NS(=O)(=O)c1ccc(C(=O)O)cc1`, for which the Potency result in [1], in experiment [2], in experiment [6], in experiment [7], in experiment [9] and in experiment [10] was “inactive” each time. Further, the molecule was classed as inactive in experiment [3], in experiment [4], in [5] and in experiment [8].
As to `Cc1c(NC(C)C)c(=O)n(-c2ccccc2)n1C`, the Potency result in experiment [1], in experiment [2], in [6], in experiment [7], in [9] and in [10] was “inactive” throughout. The call in experiment [3], in experiment [4] and in experiment [8] was inactive.
On to `C1CN(CCOCCN2CCOCC2)CCO1`, for which the Potency result in experiment [1], in experiment [2], in experiment [6], in experiment [7], in experiment [9] and in experiment [10] was “inactive” throughout. Also, the molecule was classed as inactive in experiment [3], in experiment [4], in experiment [5] and in experiment [8].
With `CC(=O)CC(C)C`, the Potency entry in experiment [1] and in experiment [2] was “inactive” in each case. Moreover, the molecule was called inactive in experiment [3] and in experiment [5].
In the case of `CC1=CC(C)C(C=O)CC1` (centres undefined), the Potency result in experiment [1], in [2], in experiment [6], in experiment [9] and in experiment [10] was “inactive” in each case. The outcome in experiment [3], in [4] and in [8] was inactive.
For the molecule `CCOC(=O)c1cccc(N)c1`, the Potency entry in [1], in [2], in experiment [6], in experiment [9] and in [10] was “inactive” throughout. The outcome in experiment [3], in [4] and in experiment [5] was inactive.
Turning to `CCC(=O)OC(C)c1ccccc1` (centres undefined), the Potency entry in [1], in [2], in [6], in experiment [7], in experiment [9] and in experiment [10] was “inactive” in each case. The outcome in [3], in experiment [4], in experiment [5] and in [8] was inactive.
For the molecule `CC(C[N+](C)(C)C)OC(N)=O` (centres undefined), the Potency entry in [1], in experiment [2], in experiment [6], in experiment [7], in experiment [9] and in experiment [10] was “inactive” throughout. Also, the molecule was classed as inactive in [3], in experiment [4], in experiment [5] and in experiment [8].
